Assay outcomes from PubChem BioAssay.
dFosB act: mouse delta FosB homodimer activation | P13346 | purified delta FosB, TAMRA-CDK5 oligo fluorescence polarization; percent of positive-control signal above neutral wells | activation, % at 25 µM | actives 0.99% (n = 340,000) | AID 493131;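 active = mean activation above about 17%, with every replicate also reaching it, limit read from the data, passing the limit was not always enough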
esBAF inh: SWI/SNF esBAF complex inhibition; reporter increase, % at 12.5 µM; mouse ES cells, Bmi1-luciferase knock-in reporter, 24 h; 100% = twice the neutral-well signal; actives 2% (n = 350,000); in the data active = activation above about 40%;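 also: 0% = median of the plate's neutral control wells and 100% = double that signal; a rise in the Bmi1 reporter signal indicates esBAF inhibition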
SMARCA2 act: increases SMARCA2 function in MMTV reporter cells; MG213 cells, MMTV-luciferase reporter, dexamethasone, overnight; activation, % at 9.1 µM; actives 1% (n = 370,000); AID 652017; in the data active = activation above about 7.8%;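 also: 0% = vehicle wells and 100% = reference activator wells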
CDK5 inh: inhibitors of human CDK5/p35 kinase; Q00535+Q15078; Recombinant CDK5/p35, ADP-Glo luminescence, 60 min; actives 0.01% (n = 330,000); inhibition, % at 10 µM;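 active = highest replicate inhibition of at least 50% and at least 75% of replicates reaching 50%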;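 also: plate controls were DMSO neutral control for no effect and GW8510 at 10 µM for full effect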
Target sequence (Q00535 whole entry, looked up): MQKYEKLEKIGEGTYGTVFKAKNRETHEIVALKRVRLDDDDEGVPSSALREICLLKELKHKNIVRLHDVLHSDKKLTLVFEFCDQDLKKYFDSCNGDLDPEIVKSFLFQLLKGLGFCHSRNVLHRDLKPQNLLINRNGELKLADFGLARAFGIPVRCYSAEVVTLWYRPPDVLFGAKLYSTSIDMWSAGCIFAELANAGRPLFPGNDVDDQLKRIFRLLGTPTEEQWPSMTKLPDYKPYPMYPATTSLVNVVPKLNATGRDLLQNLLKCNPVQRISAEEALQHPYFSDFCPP
Target sequence (Q15078 whole entry, looked up): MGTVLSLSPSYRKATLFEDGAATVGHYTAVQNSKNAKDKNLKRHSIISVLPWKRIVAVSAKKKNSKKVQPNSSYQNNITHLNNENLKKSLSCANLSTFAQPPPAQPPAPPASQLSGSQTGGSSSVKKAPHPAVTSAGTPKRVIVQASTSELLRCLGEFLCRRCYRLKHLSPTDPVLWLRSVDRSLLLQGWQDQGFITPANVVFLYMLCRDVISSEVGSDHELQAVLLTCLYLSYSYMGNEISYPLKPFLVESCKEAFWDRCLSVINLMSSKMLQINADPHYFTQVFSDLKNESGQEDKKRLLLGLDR
Dyrk1A ADPGlo: Dyrk1A (rat) kinase inhibition; actives 0.43% (n = 310,000); inhibition, % at 12.5 µM; ADP-Glo luminescence, NFATc1 peptide; Q63470; in the data active = inhibition above about 50%;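 also: plate controls were vehicle with enzyme for no effect and no enzyme for full effect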
Rtt109 HAT inh: inhibitors of Candida albicans Rtt109/Vps75 histone acetyltransferase. Q5AAJ8. inhibition, % at 34.9 µM. purified Rtt109/Vps75, ThioGlo CoA-SH fluorescence, 4 h. AID 540336. actives 0.16% (n = 330,000);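 active = inhibition of at least 50% in every replicate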
Dyrk1A artifact: ADP-Glo luciferase interference, Dyrk1A counter-screen. shares compounds with Dyrk1A ADPGlo. 1,300 tested, under 10 active. ADP-Glo luciferase artifact assay, no Dyrk1A, luminescence. AC50, µM (highest dose often 12 µM), inactives show at the top dose activity change, negative = inhibition. AID 588348;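 active = fitted half-maximal dose AC50 no more than ten times the top valid tested dose, with luminescence dropping as dose rises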
* = called active by the depositor. Sampled rows, rich in hits. Any-hit rate of the full collection: about 3.2%.

For CCC(=O)N[C@@H]1CC[C@@H](CC(=O)NCCN2CCCCC2)O[C@@H]1CO the results were esBAF inh -3.
For O=c1cc(-c2ccc(O)c(O)c2)oc2cc(O[C@@H]3O[C@H](CO)[C@@H](O)[C@H](O)[C@H]3O)cc(O)c12 the results were dFosB act 19*, esBAF inh 6, CDK5 inh 3, Dyrk1A ADPGlo 60*, Rtt109 HAT inh 19 and Dyrk1A artifact 9%.
`COc1ccc(CNC(=O)Cn2nc(-c3ccc4c(c3)OCCO4)ccc2=O)cc1` gave dFosB act -1, esBAF inh -3, SMARCA2 act 0, CDK5 inh 0, Dyrk1A ADPGlo 14 and Rtt109 HAT inh -6.
`C[C@H]1CN([C@@H](C)CO)C(=O)c2cc(NC(=O)NC3CCCCC3)ccc2O[C@H]1CN(C)Cc1ccncc1` gave esBAF inh 0.
`CCC1COCCS(=O)(=O)N1Cc1ccccc1` (configuration not stated) gave dFosB act 3, esBAF inh 0, SMARCA2 act 0, CDK5 inh 0, Dyrk1A ADPGlo 55*, Rtt109 HAT inh 8 and Dyrk1A artifact 8%.
`O=C(N/N=C/c1cccnc1)c1cc2ccccc2o1` gave dFosB act -18, esBAF inh 8, SMARCA2 act -4, CDK5 inh -2 and Dyrk1A ADPGlo 28.
`COC(=O)c1cccc2c1-c1ccccc1/C2=N/O` gave dFosB act -31, esBAF inh -17, SMARCA2 act -1, CDK5 inh 2, Dyrk1A ADPGlo 57*, Rtt109 HAT inh 0 and Dyrk1A artifact 9%.
`O=C(Nc1ccc2c(c1)[C@@H]1C[C@H](CC(=O)N3CCCCC3)O[C@H](CO)[C@@H]1O2)Nc1ccccc1F` gave esBAF inh 0.
Screening CCOC(=O)c1c(C)[nH]c(C)c1C(=O)COC(=O)c1ccccc1O returned dFosB act -6, SMARCA2 act -4, CDK5 inh 1, Dyrk1A ADPGlo -3 and Rtt109 HAT inh -3.
`O=c1[nH]c(=S)[nH]c2sccc12` gave dFosB act 0, SMARCA2 act -3, CDK5 inh 10, Dyrk1A ADPGlo 64*, Rtt109 HAT inh 7 and Dyrk1A artifact 4%.
`CSc1nnc(-c2cc3c(-c4ccccc4)nn(C)c3s2)n1C` gave dFosB act -3, esBAF inh -6, SMARCA2 act 0, CDK5 inh -2, Dyrk1A ADPGlo 52*, Rtt109 HAT inh 3 and Dyrk1A artifact 8%.
For Cc1cc(N2CCC(C)CC2)nc2cccc(O)c12 the results were dFosB act -6, esBAF inh 21, SMARCA2 act 1, CDK5 inh 3, Dyrk1A ADPGlo 51*, Rtt109 HAT inh 4 and Dyrk1A artifact 9%.
CO[C@@H]1CN(C)C(=O)c2ccc(NC(=O)C3CCCCC3)cc2OC[C@H](C)NC[C@@H]1C was read as esBAF inh -1.
Cc1cccc(C)c1-n1nnnc1-c1nc2ccccc2[nH]c1=O was read as SMARCA2 act 1.
Cn1c(-c2ccccc2)c(C=O)c2ccccc21 was read as dFosB act -10, SMARCA2 act 4, CDK5 inh -1, Dyrk1A ADPGlo 78*, Rtt109 HAT inh -10 and Dyrk1A artifact 7%.
O=C(N/N=C/c1ccccn1)c1cc(-c2ccccc2Cl)n[nH]1 was read as dFosB act -18, SMARCA2 act 1, CDK5 inh -6, Dyrk1A ADPGlo 51*, Rtt109 HAT inh 1 and Dyrk1A artifact 9%.
`Cc1ccccc1NC(=O)Cn1nc(C(=O)O)c2ccccc2c1=O` gave dFosB act -4, esBAF inh -4, SMARCA2 act -2, CDK5 inh -2, Dyrk1A ADPGlo 4 and Rtt109 HAT inh -2.
`CCC(=O)Nc1ccc2c(c1)C(=O)N(C)[C@H]1CC[C@H](CC(=O)NCCc3ccccc3)O[C@@H]1CO2` gave esBAF inh -1.
N#C/C(=C\c1ccc(O)c(O)c1)C(=O)NCCc1ccccc1 was read as dFosB act 0, esBAF inh -10, SMARCA2 act 2, CDK5 inh 1, Dyrk1A ADPGlo 70*, Rtt109 HAT inh 14 and Dyrk1A artifact 11%.
C[N+](C)(CCOc1ccccc1)Cc1ccccc1 was read as dFosB act 4, esBAF inh 7, SMARCA2 act -4, CDK5 inh -1, Dyrk1A ADPGlo 69*, Rtt109 HAT inh -4 and Dyrk1A artifact 11%.
For C[C@H]1CN([C@@H](C)CO)C(=O)c2cccc(NC(=O)NC3CCCCC3)c2O[C@H]1CN(C)Cc1ccc(C(F)(F)F)cc1 the results were esBAF inh 0.
For O=C1NC(=O)/C(=C/c2ccc(O)cc2)S1 the results were dFosB act -7, SMARCA2 act -1, CDK5 inh -3, Dyrk1A ADPGlo 90*, Rtt109 HAT inh 14 and Dyrk1A artifact 9%.
N#Cc1nc(-c2cccs2)oc1NCc1ccccc1Cl was read as dFosB act 1, esBAF inh -2, SMARCA2 act 0, CDK5 inh -1, Dyrk1A ADPGlo 51*, Rtt109 HAT inh 5 and Dyrk1A artifact 11%.
O=C(NCc1ccco1)c1sc2ccccc2c1Cl was read as dFosB act -16, esBAF inh 49*, SMARCA2 act 5, CDK5 inh 1, Dyrk1A ADPGlo 56*, Rtt109 HAT inh 8 and Dyrk1A artifact 10%.
Screening O=C(c1cc(-c2ccc(Br)cc2)on1)N1CCOCC1 returned dFosB act -1, esBAF inh -9, SMARCA2 act 7, CDK5 inh 12 and Dyrk1A ADPGlo -1.
`O=C1OCc2cccc3cccc1c23` gave dFosB act -1, esBAF inh 5, SMARCA2 act -1, CDK5 inh 0, Dyrk1A ADPGlo 51*, Rtt109 HAT inh 4 and Dyrk1A artifact 8%.
C[C@H](CO)N1C[C@H](C)[C@@H](CN(C)S(=O)(=O)c2ccc(Cl)cc2)Oc2ccc(NC(=O)C3CC3)cc2CC1=O was read as esBAF inh -6.
`CC(NC(=O)COC(=O)c1ccc([N+](=O)[O-])s1)c1ccccc1` (configuration not stated) gave dFosB act -3, SMARCA2 act 7, CDK5 inh 1, Dyrk1A ADPGlo 56* and Dyrk1A artifact 8%.
